The list is not random: actives were taken first. Their share in the collection is about 9.2%.
FLuc counter – counter-screen for miR-21 project: firefly luciferase inhibitors or activators; purified FLuc, Km substrates, luminescence inhibition; Potency, µM (highest dose often 57.5 µM), for the others: top-dose activity change, negative = inhibition, most hits filed as inhibitors; 6.9% of 360,000 active; AID 588342;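 note: plate controls were vehicle for no effect and reference inhibitor for full effect; nearly all actives have a fitted effect of over 55% in size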
Target sequence (P08659 whole entry, looked up): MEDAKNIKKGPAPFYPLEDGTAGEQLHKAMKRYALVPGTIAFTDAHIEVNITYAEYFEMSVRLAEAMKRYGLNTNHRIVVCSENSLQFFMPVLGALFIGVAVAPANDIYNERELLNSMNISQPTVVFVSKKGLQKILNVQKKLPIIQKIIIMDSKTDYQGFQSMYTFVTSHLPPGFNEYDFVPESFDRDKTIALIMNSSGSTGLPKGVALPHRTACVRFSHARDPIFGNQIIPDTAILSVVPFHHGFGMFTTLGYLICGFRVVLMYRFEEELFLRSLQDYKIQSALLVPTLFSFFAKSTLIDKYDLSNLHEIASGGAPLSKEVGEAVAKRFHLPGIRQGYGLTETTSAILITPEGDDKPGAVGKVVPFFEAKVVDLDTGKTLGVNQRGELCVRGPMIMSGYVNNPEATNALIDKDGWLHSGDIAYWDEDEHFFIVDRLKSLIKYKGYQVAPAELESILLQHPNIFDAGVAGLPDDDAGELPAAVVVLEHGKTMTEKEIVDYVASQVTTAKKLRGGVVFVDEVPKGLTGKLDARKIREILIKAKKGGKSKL
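Biochemical qHTS of compounds, final roughly 60 µM downward over six points, against 10 nM purified firefly luciferase using Km concentrations of substrates (10 uM D-luciferin, 10 uM ATP) in Tris acetate pH 7.5 buffer; luminescence output.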
SMN2 splice up – increases expression of the SMN2 splice variant. HEK293 SMN2-luciferase splicing reporter, luminescence, 30-36 h. Potency, µM (doses to about 46.1 µM), inactives show at the highest dose activity change, positive = activation, usual class: activators. 2.8% of 210,000 active. AID 1458; note: % of control where 0% means no effect; nearly all actives have a fitted effect of over 55% in size
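HEK293 cells carry an SMN2 minigene-luciferase reporter in which exon 7 inclusion puts luciferase in frame. Cells were seeded at 2000 cells/well, attached for 10-12 hours, then exposed to compounds for 30-36 hours at 37C before ONE-Glo luminescence.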
NPC1 prom act – activators of NPC1 promoter; Huh7 NPC1 promoter luciferase reporter, 24 h; Potency, µM (top dose mostly 9.22 µM), inactives show at the highest dose activation, usual class: activators; 2.4% of 320,000 active; note: % of control where 0% means no effect; nearly all actives have a fitted effect of over 60% in size
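Luminescence from an NPC1 promoter-driven luciferase reporter in stably transfected Huh7 cells was measured after 24 h compound treatment at 37 °C, followed by 10 min ambient incubation with luciferase detection reagent.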
ELG1 DNA repair – ELG1-dependent DNA repair inhibition | HEK293T ELG1-luciferase reporter, luminescence, 16 h; DNA damage induced by 5-fluorouridine | 2.3% of 330,000 active | Potency, µM (titrated, usually from 46.1 µM), without a hit: at the highest dose activity change, negative = inhibition, hits mostly inhibitors | AID 504467; note: % is set by controls: 0 for no effect and ±100 for the full control effect; nearly all actives have a fitted effect of over 55% in size
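Cells (2,000 per well) received 5-fluorouridine plus test compound or DMSO and were incubated 16 hr at 37 °C, 5% CO2. Luciferase activity was read by luminescence 30 min after ONE-Glo addition; signal suppression marked inhibition of damage-induced ELG1 function.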
ELG1 genotoxic – inducers of genotoxicity in HEK293T ELG1-luciferase cells. 1.3% of 330,000 active. HEK293T ELG1-luciferase reporter, luminescence, 16 h. AID 504466. Potency, µM (top dose mostly 46 µM), for the others: at the highest dose activity change, positive = activation, hits mostly activators; note: % of control where 0% means no effect; nearly all actives have a fitted effect of over 60% in size
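Genotoxicity was scored as increased ELG1-luciferase reporter signal, measured by ONE-Glo luminescence (30 min, room temperature). Compound or vehicle exposure of the HEK293T reporter cells lasted 16 hr at 37°C.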
Rab9 prom act – Rab9 promoter activation; Huh7 Rab9 promoter-luciferase reporter, luminescence, 24 h; Potency, µM (doses to about 9.22 µM), without a hit: top-dose activation, negative = inhibition, most hits filed as activators; 2.8% of 320,000 active; note: % of control where 0% means no effect; nearly all actives have a fitted effect of over 60% in size
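Cells were plated at 1500 per well in reduced-serum medium with 10% FBS and left 2 h. Compound in DMSO was then added for 24 h at 37 °C. Reporter signal was read by luminescence after 10 min with luciferase detection reagent.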
Active calls of the source: *; ? = inconclusive; . = no result given. Calls come from the whole dose curve; as a rule, active = well fitted curve in the direction sought with a large enough effect; inconclusive = small, poorly fitted or top-dose-only effect, or another doubt; inactive = no such curve, though single readings can be large; an effect the other way counts as inactive or inconclusive. Potency is the fitted concentration of half-maximal effect.

SMILES	FLuc counter	SMN2 splice up	NPC1 prom act	ELG1 DNA repair	ELG1 genotoxic	Rab9 prom act
CN(C)C(=O)CSc1n[nH]c(=O)n1CCc1ccccc1	3.2%	.	-1.1%	-1.6%	1.0%	-3.5%
O=c1c(-c2ccc3c(c2)OCCO3)coc2cc(O)cc(O)c12	4.78µM*	6.31µM*	1.78µM*	?	2.51µM*	?
O=c1c2ccccc2nc(/C=C/c2ccc(Br)cc2)n1CCCO	?	.	-6.7%	-5.2%	-8.8%	2.5%
COc1ccc(-c2nc(CSCC(=O)NCc3ccc4c(c3)OCO4)c(C)o2)cc1	26.9µM*	-16.6%	-1.0%	?	-5.9%	0.7%
COc1cc(/C=N/NC(=O)c2cccc([N+](=O)[O-])c2)cc(OC)c1O	-14.1%	0.6%	-2.8%	16.6%	-1.1%	-3.5%
CC(=O)N1CCCN(Cc2cn(-c3cc(C)ccc3C)nc2-c2ccccc2)CC1	5.6%	.	-1.8%	-6.8%	-6.4%	-1.8%
O=C(/C=C/c1ccc(Cl)cc1Cl)c1ccc[nH]1	2.69µM*	7.3%	12.6%	?	?	22.1%
COc1ccc(C(=O)c2ccc(OC)c(OC)c2)cc1OC	3.1%	-13.1%	-1.9%	18.3%	-0.1%	-6.8%
COc1ccc(-c2cc3nc(C)c(CCC(=O)N4CCN(c5ccc(F)cc5)CC4)c(C)n3n2)c(OC)c1	6.4%	-8.2%	.	.	.	.
NC(=O)C1CCN(c2nc(-c3cccc(N)c3)cs2)CC1	?	.	3.1%	?	?	1.8%
Cc1cccc(N2CCN(C(=O)CN3C(=O)C4CC=CCC4C3=O)CC2)c1C (stereo not drawn)	16.9µM*	0.7%	?	?	10.2%	3.16µM*
O=C(COc1ccccc1)Nc1cccc(-c2nnc(-c3ccccc3)o2)c1	12µM*	?	?	-13.5%	-8.5%	28.2%
O=C(/C=C/c1ccc([N+](=O)[O-])cc1)/C=C/c1ccco1	4.26µM*	.	-5.2%	?	0.0%	1.6%
Cc1cc(NC(=O)c2cccnc2)cc(-c2nc3cc(Cl)ccc3o2)c1O	-12.2%	.	.	.	.	.
O=C(CSCc1ccc(Cl)cc1)N1CCOCC1	?	15.3%	10.8%	?	10.0%	-4.2%
CCc1ccc(NC(=O)c2nc3nc(C)cc(C(F)F)n3n2)cc1	-17.1%	.	.	.	.	.
COc1ccc(-c2nc(NC(C)=O)sc2-c2ccccc2)cc1	-8.8%	5.2%	1.4%	20.6µM*	-2.0%	-3.0%
Cc1cc(OCC(=O)Nc2cccc(S(=O)(=O)N3CCCC3)c2)ccc1Cl	?	.	0.9%	?	-6.1%	-10.2%
CCOC(=O)CNC(=O)COc1coc(CN2CCN(c3ccc(F)cc3)CC2)cc1=O	1.8%	.	-3.3%	-0.3%	-1.3%	0.6%
COc1ccc2oc(=O)c(-c3nc(-c4ccc(C)c(C)c4)cs3)cc2c1	-10.5%	.	.	.	.	.
CSc1ccc(/C=C/C(=O)NC(=O)c2ccccc2O)cc1	0.601µM*	25.1µM*	?	?	9.2µM*	2.51µM*
CCC(=O)Nc1sc(C(=O)Nc2ccccc2F)c(C)c1C(=O)OC	7.57µM*	.	0.2%	4.2%	-1.2%	-0.1%
CC(=O)Nc1ccc(OCC(O)Cn2c(C)nc3ccccc32)cc1 (stereo not drawn)	0.2%	-48.2%	13.7%	13.0%	-6.0%	-4.7%
CCOC(=O)CC(=O)CSc1nc2c(cc1C#N)CCCCC2	9.53µM*	?	20.6%	?	7.08µM*	?
O=C(Nc1ccc(O)cc1)c1cc2ccccc2c(=O)s1	?	.	3.98µM*	?	2.7%	?
SMILES	FLuc counter	SMN2 splice up	NPC1 prom act	ELG1 DNA repair	ELG1 genotoxic	Rab9 prom act
O=C(Cc1cccs1)N/N=C/c1ccccc1	?	.	4.6%	?	12.4%	23.4%
CCn1c(CSCc2ccc(F)cc2)nnc1SCC(=O)N1CCN(c2ccccc2)CC1	1.0%	-34.5%	4.7%	13µM*	-5.2%	-0.8%
Cn1c(=O)c2c(nc(CN3CCN(Cc4ccccc4)CC3)n2Cc2cccc(Cl)c2)n(C)c1=O	-1.5%	-15.6%	-1.0%	11.6µM*	-18.6%	-9.7%
Cc1ccc(Nc2nc(C)cc(C)n2)c(Br)c1	21.3µM*	4.4%	22.2%	?	7.6%	18.6%
CCCCn1c(NS(=O)(=O)c2ccccc2)c(S(=O)(=O)c2ccc(C)cc2)c2nc3ccccc3nc21	3.8%	-33.2%	-1.9%	18.4µM*	-10.9%	-6.6%
O=C(Nc1ccc2c(c1)oc1ccccc12)C1CC1	5.36µM*	?	3.98µM*	?	?	2.51µM*
COc1cccc(OCc2cc(C(=O)N(C)CCC3CCCCO3)no2)c1 (stereo not drawn)	?	.	?	?	11.8%	?
COc1cccc(Nc2nc(CC(C)=O)ns2)c1	?	17.0%	?	?	?	26.5%
Brc1ccc(/C=N/Nc2nc3ccccc3o2)cc1	1.51µM*	.	1.58µM*	?	?	1.12µM*
CN1CCN(c2ccc(S(=O)(=O)N3CCCCC3)cc2NC(=O)Cc2c(F)cccc2Cl)CC1	4.5%	.	-0.9%	9.5%	0.7%	-11.3%
Cc1ccc(CCNC(=O)c2ccc(CSCc3ccccc3C)o2)cc1	-17.5%	.	.	.	.	.
O=C(NCCN1CCOCC1)c1cc(-c2ccccc2)on1	-2.9%	-3.1%	14.4%	?	18.4µM*	20.0%
CCc1cc(CNC(=O)c2cc(COc3ccc(C)nc3)on2)on1	16.9µM*	.	?	?	?	?
CCOC(=O)c1cc(C)n(CC2CCC(C(=O)Nc3cc(OC)cc(OC)c3)CC2)c1C (stereo not drawn)	-0.8%	.	.	.	.	.
COc1ccc(-c2nnc(Nc3nc4c(OC)cccc4s3)o2)c(OC)c1	9.53µM*	-9.8%	0.2%	-8.3%	2.4%	2.3%
NC(=O)c1cccc2c3c([nH]c12)CCCC3	23.9µM*	-4.1%	13.6%	?	8.2%	-4.5%
O=C(O)CCCC(=O)OCc1c(-c2ccccc2)ncc2ccccc12	?	.	-2.8%	29.6%	0.0%	-0.1%
CN(C)C(=O)c1ccc(NC(=O)Cn2nc(-c3ccccc3)c3ccccc3c2=O)cc1	1.2%	2.3%	.	.	.	.
COc1cc(C2=NOC(C(=O)N3CCN(c4ccc(F)cc4)CC3)C2)cc(OC)c1OC (stereo not drawn)	4.6%	-25.4%	-0.6%	?	-3.2%	-8.1%
O=C(COC(=O)c1ccccn1)c1ccc(Br)cc1	2.39µM*	4.4%	1.0%	-3.1%	-0.3%	2.6%
Nc1ccc(C(=O)Nc2ccco2)cc1	-1.2%	?	13.5%	?	11.0%	21.0%
O=c1ccc(S(=O)(=O)N2CCCC2)cn1Cc1ccc(Cl)cc1Cl	-13.9%	.	-8.4%	-18.4%	-7.0%	-6.1%
CCOC(=O)c1[nH]c(C)c(C(=O)c2ccc(C)cc2)c1C	?	4.5%	-8.5%	?	20.6µM*	-10.4%
COC(=O)C(=Cc1ccccc1[N+](=O)[O-])C(=O)OC	-2.5%	.	-18.7%	23.1µM*	-11.8%	-7.0%
